Assay outcomes deposited in PubChem by National Center for Advancing Translational Sciences (NCATS).
The list is not random: actives were taken first. Their share in the collection is about 12%.
Sfp PPTase inh: qHTS Assay for Inhibitors of Bacillus subtilis Sfp phosphopantetheinyl transferase (PPTase); 4'-phosphopantetheinyl transferase ffp (Bacillus subtilis), Q9F4F7; Biochemical Sfp PPTase activity, qHTS; AID 1490, 2009; actives 3.5% (n = 310,000); Potency, µM, inactives show largest response in the series, negative = inhibition, actives largely listed as inhibitors;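 also: the enzyme is Sfp with the accession as filed and its product quenches rhodamine fluorescence; 0% = enzyme reaction without inhibitor and -100% = no enzyme wells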
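Buffer: 50 mM Hepes-Na pH 7.6, 10 mM MgCl2, 0.01% Nonidet P-40, 0.01% BSA. Enzyme 15 nM, pre-exposed to compound 15 min; substrates then added and fluorescence change tracked over 30 min.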
L3MBTL1 inh: qHTS Assay for the Inhibitors of L3MBTL1 | Lethal(3)malignant brain tumor-like protein 1 (Homo sapiens), Q9Y468 | AlphaScreen L3MBTL1–H3K9me1 peptide binding | Potency, µM (titrated, usually from 57.1 µM), for the others: top-dose activity, negative = inhibition, usual class: inhibitors | actives 0.66% (n = 230,000); also: % is scaled to controls: 0 for no effect and ±100 for the full control effect; nearly all actives have a fitted effect of over 60% in size
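Displacement of a biotinylated histone H3(1-15) peptide monomethylated at Lys9 (75 nM) from L3MBTL1 (50 nM) was measured by AlphaScreen after a 30 min room-temperature compound incubation; cefsulodin titration served as intraplate control.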
HP1b chromo inh: HTS for Inhibitors of HP1-beta Chromodomain Interactions with Methylated Histone Tails | Potency, µM (series often up to 114 µM), for the others: at the top dose activity change, negative = inhibition, actives largely listed as inhibitors | Chromobox protein homolog 1 (Homo sapiens), P83916 | actives 0.56% (n = 390,000) | AID 540317, 2011 | AlphaScreen HP1-beta / biotin-H3K9me3 peptide binding; also: nearly all actives have a fitted effect of over 70% in size
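AlphaScreen: HP1-beta (50 nM) preformed 30 min with biotin-H3(1-18)K9me3 peptide (50 nM) in PBS pH 7.4, 0.01% Tween-20. Compound added for 30 min at RT, then streptavidin donor/nickel chelate acceptor beads (10 ug/mL) for 30 min.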
G9a block: qHTS Assay for Inhibitors of Histone Lysine Methyltransferase G9a. actives 8.8% (n = 350,000). Histone-lysine N-methyltransferase EHMT2 (Homo sapiens), Q96KQ7. AID 504332, 2011. G9a H3K9 monomethylation, AlphaScreen, 2 h. Potency, µM (top dose mostly 102 µM), for the others: top-dose activity, negative = inhibition, usual class: inhibitors; also: % is scaled to controls: 0 for no effect and ±100 for the full control effect; nearly all actives have a fitted effect of over 75% in size
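G9a (20 nM) preincubated 15 min RT with compounds, then 500 nM biotinylated H3K9 peptide and 20 uM SAM added; 2 h RT reaction. Monomethyl-H3K9 product detected by AlphaScreen with anti-H3K9me1 antibody, streptavidin donor and anti-rabbit IgG acceptor beads.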
JMJD2A Tudor: qHTS Assay for Inhibitors of JMJD2A-Tudor Domain. Lysine-specific demethylase 4A (Homo sapiens), O75164. AlphaScreen JMJD2A-Tudor / H3K4me3 peptide binding. Potency, µM (highest dose often 114 µM), inactives show top-dose activity change, negative = inhibition, actives largely listed as inhibitors. actives 4.4% (n = 390,000). AID 504339, 2011; also: % is scaled to controls: 0 for no effect and ±100 for the full control effect; nearly all actives have a fitted effect of over 50% in size
Target sequence (O75164 whole entry, looked up, the tested form may be a part): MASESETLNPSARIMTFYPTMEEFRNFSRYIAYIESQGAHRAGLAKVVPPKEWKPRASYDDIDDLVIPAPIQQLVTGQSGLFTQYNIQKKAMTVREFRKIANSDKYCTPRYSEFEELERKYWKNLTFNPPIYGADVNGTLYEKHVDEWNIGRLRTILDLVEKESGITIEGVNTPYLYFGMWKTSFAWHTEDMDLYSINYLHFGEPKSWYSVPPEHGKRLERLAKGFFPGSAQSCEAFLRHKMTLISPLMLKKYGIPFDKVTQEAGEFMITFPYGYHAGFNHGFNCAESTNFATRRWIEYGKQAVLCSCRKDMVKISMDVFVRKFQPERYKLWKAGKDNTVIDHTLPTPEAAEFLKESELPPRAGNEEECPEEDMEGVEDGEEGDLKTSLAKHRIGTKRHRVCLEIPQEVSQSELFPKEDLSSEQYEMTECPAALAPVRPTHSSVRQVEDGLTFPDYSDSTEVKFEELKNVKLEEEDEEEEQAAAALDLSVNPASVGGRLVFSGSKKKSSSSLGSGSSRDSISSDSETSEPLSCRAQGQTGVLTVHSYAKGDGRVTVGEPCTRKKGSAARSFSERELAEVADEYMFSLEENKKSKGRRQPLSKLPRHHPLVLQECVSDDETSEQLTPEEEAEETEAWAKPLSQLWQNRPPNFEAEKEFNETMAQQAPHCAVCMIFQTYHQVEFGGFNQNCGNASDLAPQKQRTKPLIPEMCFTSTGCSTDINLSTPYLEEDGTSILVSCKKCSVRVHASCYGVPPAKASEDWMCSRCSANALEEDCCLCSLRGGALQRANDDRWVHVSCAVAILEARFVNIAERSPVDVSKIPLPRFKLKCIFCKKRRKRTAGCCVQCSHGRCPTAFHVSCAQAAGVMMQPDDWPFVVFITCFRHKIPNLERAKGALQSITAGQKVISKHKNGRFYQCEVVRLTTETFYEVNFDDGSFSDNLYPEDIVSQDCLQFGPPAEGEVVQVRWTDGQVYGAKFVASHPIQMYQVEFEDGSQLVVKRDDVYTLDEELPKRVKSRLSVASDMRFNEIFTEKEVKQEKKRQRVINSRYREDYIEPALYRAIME
BAZ2B block: qHTS Assay for Inhibitors of BAZ2B; Bromodomain adjacent to zinc finger domain protein 2B (Homo sapiens), Q9UIF8; Potency, µM (titrated, usually from 114 µM), for inactives: at the top dose activity change, negative = inhibition, most hits filed as inhibitors; AlphaScreen BAZ2B-H3K14Ac peptide displacement; actives 4.4% (n = 360,000); also: % is scaled to controls: 0 for no effect and ±100 for the full control effect; nearly all actives have a fitted effect of over 60% in size
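AlphaScreen luminescence quantifies BAZ2B engagement of H3K14Ac peptide; the protein and biotinylated peptide are both at 50 nM final, buffer PBS pH 7.4 with 0.01% Tween-20, all steps at room temperature.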
* hit, by the source's call; ? = inconclusive; . = no result shown; [ ] = dose if it differs, or a comment. Calls follow the shape of the dose curve; as a rule, active = well fitted curve in the direction sought with a large enough effect; inconclusive = small, poorly fitted or top-dose-only effect, or another doubt; inactive = no such curve, though single readings can be large; an effect the other way counts as inactive or inconclusive. Potency is read from the fitted curve at half-maximal effect.

SMILES	Sfp PPTase inh	L3MBTL1 inh	HP1b chromo inh	G9a block	JMJD2A Tudor	BAZ2B block
N#CC1=C(S)N(c2ccccc2)C(c2ccc(-c3ccccc3Cl)o2)NC1=O (stereo unspecified)	39.8µM*	1.9%	?	?	?	?
COCCCn1c(=N)c(S(=O)(=O)c2ccccc2)cc2c(=O)n3cccc(C)c3nc21	.	.	31.3%	7.6%[59 µM]	6.6%	-0.3%
C=CCC(NC(C)c1ccccc1)c1ccco1 (stereo unspecified)	?	0.3%	?	.	2.51µM*	50.1µM*
CCOC(=O)c1ccc(NC(=O)COCc2cc(-c3ccc4c(c3)OCO4)on2)cc1	.	.	32.9%	0.1%[59 µM]	-2.0%	0.3%
Cc1ccc(N2C(=O)CSC23C(=O)N(CC(=O)NC2CCCCC2)c2ccccc23)cc1C (stereo unspecified)	.	.	8.9%	-6.3%[59 µM]	-7.1%	4.1%[57.1 µM]
COc1cccc(-c2sc3cc(OC)c(OC)cc3c2-c2ccc(OCCN3CCCCC3)cc2)c1	.	-26.3%	?	.	31.6µM*	.
O=C(CSc1ccc2nnc(-c3ccc(F)cc3)n2n1)NCc1ccco1	-4.1%	?	22.4%	8.91µM*	-13.3%	11.9%
CN(C)CCCOc1ccc(C(C)(C)c2ccccc2)cc1	-27.6%	.	?	?	1.58µM*	50.1µM*
Fc1ccc(C2=CC(c3ccco3)n3ncnc3N2)cc1 (stereo unspecified)	-24.2%	-1.3%	21.0%	?	-32.8%	?
COc1ccc(OC)c(C(C)NC(=O)Cn2c(=O)cc(C)c3c(C)nn(-c4ccc(C)cc4)c32)c1 (stereo unspecified)	.	.	24.5%	-24.7%[59 µM]	-24.2%	-11.5%
CC(Oc1ccc(Cl)cc1)C(=O)NNC(=S)NC(=O)c1ccco1 (stereo unspecified)	-4.6%	6.8%	-5.7%	11.2µM*	-26.5%	4.0%
O=C1c2cccc3c([N+](=O)[O-])ccc(c23)C(=O)N1Cc1cccnc1	?	?	?	?	-21.1%[57.1 µM]	39.8µM*
N#Cc1nc(-c2ccco2)oc1N1CCN(Cc2ccccc2)CC1	-3.9%	-19.5%	-24.4%	?	?	50.1µM*
Cc1csc(=NC(=O)c2ccccc2)n1Cc1ccco1	-6.2%	0.7%	-5.1%	?	-20.9%	-36.6%
Cc1oc(-c2ccc(C(=O)NCc3ccccc3)cc2)nc1CN1CCc2ccccc21	.	.	-3.4%	-3.2%[12.7 µM]	?	?
Cc1ccc(C(=O)NCCCNC(=O)c2ccccc2F)cn1	7.4%	.	14.6%	5.3%	-14.0%	0.5%
CC(C)N(C)CCOC(=O)c1ccccc1Cl	8.4%	6.9%	17.4%	-6.8%[59 µM]	-4.1%	?
COc1ccccc1CNC(=O)CCC1N=C2c3ccccc3N=C(SCc3ccc(C)cc3C)N2C1=O (stereo unspecified)	.	.	22.7%	-8.0%[59 µM]	-19.5%	-15.2%
CCOC(=O)c1[nH]c2ccccc2c1NC(=S)Nc1ccccc1	?	-4.6%	-6.7%	44.7µM*	-14.5%	?
COc1cccc(-n2c(-c3ccccc3)c[nH]c2=S)c1	44.7µM*	.	?	1.41µM*	?	?
C=CCN1CCN(C(=O)c2ccc(-c3ccccc3)cc2)CC1	-2.3%	.	11.8%	.	-24.9%	-11.0%
ClCc1nc2ccccc2c2ccccc12	6.2%	.	45.4%	70.8µM*	1.4%	-1.1%
CCn1cc(Cl)c(C(=O)NNC(=O)CCn2cc([N+](=O)[O-])cn2)n1	0.0%	1.9%	30.3%	-12.9%[59 µM]	-10.0%	-4.2%
c1ccc(OCCN2CCOCC2)cc1	-10.6%	-5.1%	?	-29.1%[2.33 µM]	20µM*	35.5µM*
CN(C(=O)COC(=O)CCc1c[nH]c2ccccc12)C(c1ccccc1)c1ccccc1	18.0%	-21.3%	-3.3%	12.6µM*	?	?
SMILES	Sfp PPTase inh	L3MBTL1 inh	HP1b chromo inh	G9a block	JMJD2A Tudor	BAZ2B block
Cc1ccccc1C(=O)Nc1sc2c(c1C(=O)O)CCC2	11.6%	-1.9%	0.7%	50.1µM*	-11.3%	?
CC(=O)c1sc(N/N=C\c2ccc(Br)cc2)nc1C	8.0%	18.9%	40.9%	50.3%[59 µM]	4.3%	6.7%
Nc1cc(=O)[nH]c(SCC(=O)c2ccc(O)cc2O)n1	5.6%	.	54.3%	18.3%[2.33 µM]	-9.1%	1.5%
Cc1cccc(C2CN(C)CCc3c2cc(O)c(O)c3Cl)c1 (stereo unspecified)	.	-9.8%	15.1%	23.8µM*	-35.3%	-7.6%
Cc1sc2nc(CC(=O)NN)[nH]c(=O)c2c1C	?	5.0%	-9.2%	39.8µM*	-10.0%	0.2%
COc1cc(Cl)c(C)cc1NC(=O)c1nn(C)c2c1CSc1ccccc1-2	.	.	55.0%	-29.1%[59 µM]	-2.0%	-12.2%
Cc1ccc(OCC(=O)NCCCNC(=O)c2ccncc2)cc1	-0.6%	.	-3.8%	31.6µM*	-17.7%	10.1%
CCOC(=O)c1cc(-c2ccccc2)n(-c2cccc(C(=O)NC(C)(C)C)c2)c1C	.	.	28.2%	?	-31.1%	-31.0%
O=C(O)Cc1c(Cl)ccc(Cl)c1Cl	5.1%	.	.	.	.	.
O=C(NNC(=O)C1CCCCC1)C(=O)NC1CCCCC1	-1.1%	8.7%	9.2%	10µM*	?	0.8%
NN1C(=O)/C(=C\c2ccco2)SC1=S	3.16µM*	25.1µM*	-24.2%	25.1µM*	?	44.7µM*
Nc1ncnc2[nH]c(=S)[nH]c12	.	.	?	.	3.55µM*	.
